According to PubChem BioAssay (EPA / NIEHS):
Activity calls are given as the source filed them. Rule for the calls: active = hit-call score of the fitted dose curve at least 0.9, where 1 is the maximum; inactive = score below 0.9.

Tests used:
[1] = ATG_E_Box_CIS: Attagene CIS-FACTORIAL HepG2 Assay for human Enhancer Box (E-box) (AID 2282936); conditions: HepG2 E-box cis-reporter transcription, actives raise or lower the signal
How it was run: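 DMSO served as negative control and baseline for bidirectional fitting. Human hepatoma HepG2 cells, transiently transfected with cis-reporter constructs, were dosed 24 h; reporter mRNA read by RT-PCR and capillary electrophoresis.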

[2] = ATG_M_61_CIS: Attagene CIS-FACTORIAL HepG2 Assay for M61 Transcription Factor (Internal Marker) (AID 2282937); conditions: HepG2 Attagene CIS-FACTORIAL M61 internal marker reporter; actives raise or lower the signal
How it was run: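 Cells were transfected with reporter units under cis-regulatory promoters, treated with chemicals for 24 h, then lysed for RNA. Reporter transcripts were quantified by RT-PCR and capillary electrophoresis, and activity was fitted bidirectionally against DMSO.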

[3] = ATG_EGR_CIS: Attagene CIS-FACTORIAL HepG2 Assay for human Early Growth Response 1 (EGR1) (AID 2282938); conditions: HepG2 Attagene CIS-FACTORIAL EGR reporter mRNA; actives raise or lower the signal
How it was run: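 Endogenous TF activity in HepG2 liver cells was gauged through cis-promoter reporter constructs transiently transfected. After 24 h dosing, reporter mRNA was quantified by RT-PCR and capillary electrophoresis, and curves fitted in both directions versus DMSO.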

[4] = ATG_M_19_CIS: Attagene CIS-FACTORIAL HepG2 Assay for M19 Transcription Factor (Internal Marker) (AID 2282939); conditions: HepG2 Attagene CIS-FACTORIAL M19 internal marker reporter; actives raise or lower the signal
How it was run: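 Following a 24 h exposure, RNA from transfected HepG2 cells was reverse-transcribed, PCR-amplified with reporter-specific primers, end-labelled with 6-FAM and HpaI-digested before capillary separation. Values represent gain or loss versus DMSO.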

[5] = ATG_Ets_CIS: Attagene CIS-FACTORIAL HepG2 Assay for human Erythroblast Transformation Specific (ETS) (AID 2282941); conditions: HepG2 ETS cis-reporter transcription, actives raise or lower the signal
How it was run: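 Steps: transfect HepG2 with multiple reporter units; treat compound 24 h; isolate RNA, DNase-treat, reverse-transcribe; PCR-amplify, label with 6-FAM, digest with HpaI; separate by capillary electrophoresis. Activity fitted both directions versus DMSO.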

[6] = biological target: Hepatocyte nuclear factor 3-beta (Homo sapiens) (UniProt Q9Y261); assay: ATG_FoxA2_CIS: Attagene CIS-FACTORIAL HepG2 Assay for human Forkhead box A2 (FOXA2) (AID 2282942); conditions: HepG2 cis-reporter transcription factor activity, 24 h; actives raise or lower the signal
How it was run: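 Endogenous transcription factor activity was read in HepG2 cells carrying transiently transfected cis-promoter reporter units. After 24 h dosing, reporter mRNA was quantified by RT-PCR and capillary electrophoresis, and values fitted bidirectionally versus DMSO.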

[7] = ATG_FoxO_CIS: Attagene CIS-FACTORIAL HepG2 Assay for human Forkhead box O (FoxO) (AID 2282943); conditions: HepG2 Attagene cis-reporter, FoxO element, mRNA; actives raise or lower the signal
How it was run: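 HepG2, transient MRTU transfection (cis element, endogenous TFs). Dose 24 h. TriZol RNA → oligo(dT) RT → PCR → 6-FAM primer extension → HpaI cut → CE. Gain/loss vs DMSO.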

[8] = ATG_GATA_CIS: Attagene CIS-FACTORIAL HepG2 Assay for human GATA Binding Protein (AID 2282944); conditions: HepG2 GATA cis-element reporter, Attagene multiplex mRNA; actives raise or lower the signal
How it was run: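 DMSO serves as negative control and baseline for bidirectional fitting of reporter mRNA changes. HepG2 cells bearing transiently transfected cis-promoter reporters were exposed 24 h; transcripts detected via RT-PCR and capillary electrophoresis.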

[9] = ATG_GLI_CIS: Attagene CIS-FACTORIAL HepG2 Assay for human Zinc Finger Protein GLI1 (AID 2282945); conditions: HepG2, Attagene cis-factorial reporter mRNA, GLI element; actives raise or lower the signal
How it was run: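 Bidirectional curve fits relative to DMSO, using reporter mRNA levels from RT-PCR plus capillary electrophoresis. Cells were HepG2 transiently carrying cis-regulated reporter constructs, harvested 24 h after dosing.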

[10] = biological target: Bile acid receptor (Homo sapiens) (UniProt Q96RI1); assay: ATG_IR1_CIS: Attagene CIS-FACTORIAL HepG2 Assay for human Nuclear Receptor Subfamily 1 Group H Member 4 (NR1H4), IR1 submotif (AID 2282946); conditions: IR1 reporter transcription, actives raise or lower the signal
How it was run: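 Cells (human HepG2) carry transiently transfected cis-promoter reporter transcription units. Compounds are incubated 24 h, total RNA is reverse-transcribed and amplified, and labelled fragments are resolved by capillary electrophoresis. Curves use DMSO as baseline.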

[11] = ATG_ISRE_CIS: Attagene CIS-FACTORIAL HepG2 Assay for human Interferon Regulatory Factor 1 (IRF1) binding to an Interferon-Stimulated Response Element (ISRE) (AID 2282948); conditions: HepG2 ISRE cis-reporter (Attagene), mRNA transcription readout; actives raise or lower the signal
How it was run: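 Transfected HepG2 (multiple reporter transcription units, cis elements) dosed 24 h. RNA → oligo(dT) RT → PCR → 6-FAM primer extension → HpaI → CE. DMSO = negative control/baseline.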

[12] = ATG_M_32_CIS: Attagene CIS-FACTORIAL HepG2 Assay for M32 Transcription Factor (Internal Marker) (AID 2282949); conditions: HepG2 Attagene cis-factorial M32 reporter, mRNA; actives raise or lower the signal;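 note: background control marker of the multiplexed CIS panel rather than a real target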
How it was run: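 Internal background marker read-out: RT-PCR/capillary electrophoresis fluorescence of reporter transcripts from transiently transfected HepG2 cells after 24 h chemical exposure. Activity fitted bidirectionally relative to DMSO negative control.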

[13] = ATG_M_06_CIS: Attagene CIS-FACTORIAL HepG2 Assay for M06 Transcription Factor (Internal Marker) (AID 2282950); conditions: HepG2 Attagene CIS-FACTORIAL M06 internal marker reporter; actives raise or lower the signal
How it was run: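 Fluorescence-labelled RT-PCR products from cis-promoter reporter units, cut with HpaI and resolved by capillary electrophoresis, give the signal. Cells are human HepG2, dosed for 24 h. Serves as background control, fitted relative to DMSO.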

[14] = biological target: Hypoxia-inducible factor 1-alpha (Homo sapiens) (UniProt Q16665); assay: ATG_HIF1a_CIS: Attagene CIS-FACTORIAL HepG2 Assay for human Hypoxia Inducible Factor 1 (HIF1A) (AID 2282951); conditions: HepG2 Attagene cis-factorial HIF1a reporter transcription; actives raise or lower the signal
How it was run: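 Measures endogenous transcription-factor activity through cis-regulated reporter mRNA in HepG2. Cells dosed 24 h; transcripts quantified by RT-PCR with 6-FAM-labelled products separated by capillary electrophoresis; DMSO serves as negative control.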

[15] = biological target: Hepatocyte nuclear factor 6 (Homo sapiens) (UniProt Q9UBC0); assay: ATG_HNF6_CIS: Attagene CIS-FACTORIAL HepG2 Assay for human Hepatocyte Nuclear Factor 6 (HNF6) (AID 2282952); conditions: HepG2 Attagene cis-factorial HNF6 reporter transcription; actives raise or lower the signal
How it was run: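 Cells are HepG2 carrying transiently transfected cis-promoter reporter units. Treatment lasts 24 h, after which reporter transcripts are reverse-transcribed, amplified, FAM-labelled and sized by capillary electrophoresis. DMSO serves as baseline.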

[16] = ATG_MRE_CIS: Attagene CIS-FACTORIAL HepG2 Assay for human Metal Responsive Element (MRE) (AID 2282954); conditions: HepG2 MRE cis-reporter transcription, Attagene multiplex; actives raise or lower the signal
How it was run: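 After a 24 h chemical exposure, transiently transfected HepG2 cells yield RNA whose reporter sequences are amplified, FAM-labelled and sized by capillary electrophoresis. Curves are fitted bidirectionally relative to DMSO.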

[17] = biological target: Paired box protein Pax-6 (Homo sapiens) (UniProt P26367); assay: ATG_Pax6_CIS: Attagene CIS-FACTORIAL HepG2 Assay for human Paired Box 6 (PAX6) (AID 2282956); conditions: HepG2 CIS-FACTORIAL PAX6 reporter transcription, RNA readout; actives raise or lower the signal
How it was run: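 Transient MRTU transfection of HepG2 → compound exposure 24 h → TriZol RNA, oligo(dT) RT → PCR, 6-FAM primer extension, HpaI cut → capillary electrophoresis; activity fitted both directions against DMSO.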

[18] = ATG_GRE_CIS: Attagene CIS-FACTORIAL HepG2 Assay for human Glucocorticoid Response Elements (GRE) (AID 2282947); conditions: HepG2 GRE cis-reporter, Attagene multiplex mRNA; actives raise or lower the signal
How it was run: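 Assay uses human hepatoma HepG2 cells transfected with cis-promoter reporter units, exposed 24 h. mRNA from reporters detected by RT-PCR plus capillary electrophoresis; DMSO serves as negative control and baseline.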

[19] = biological target: Heat shock factor protein 1 (Homo sapiens) (UniProt Q00613); assay: ATG_HSE_CIS: Attagene CIS-FACTORIAL HepG2 Assay for human Heat Shock Transcription Factor 1 (HSE) (AID 2282953); conditions: HepG2 HSE cis-reporter, Attagene RNA transcription; actives raise or lower the signal
How it was run: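 After a 24 h incubation with test chemical, transfected HepG2 cells were harvested for RNA; reporter transcripts were measured by RT-PCR and capillary electrophoresis. Values reflect gain or loss of signal relative to DMSO.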

[20] = ATG_PBREM_CIS: Attagene CIS-FACTORIAL HepG2 Assay for human Phenobarbital-responsive Enhancer Module (PBREM) (AID 2282955); conditions: HepG2 PBREM cis-reporter, Attagene multiplexed transcription; actives raise or lower the signal
How it was run: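 Fluorescence of labelled reporter cDNA fragments, resolved by capillary electrophoresis, gives mRNA induction in transfected HepG2 cells treated for 24 h; DMSO serves as negative control and baseline.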

Measured: AC50

Bile acid receptor (Homo sapiens), sequence (Q96RI1 whole entry, looked up, the tested form may be a part): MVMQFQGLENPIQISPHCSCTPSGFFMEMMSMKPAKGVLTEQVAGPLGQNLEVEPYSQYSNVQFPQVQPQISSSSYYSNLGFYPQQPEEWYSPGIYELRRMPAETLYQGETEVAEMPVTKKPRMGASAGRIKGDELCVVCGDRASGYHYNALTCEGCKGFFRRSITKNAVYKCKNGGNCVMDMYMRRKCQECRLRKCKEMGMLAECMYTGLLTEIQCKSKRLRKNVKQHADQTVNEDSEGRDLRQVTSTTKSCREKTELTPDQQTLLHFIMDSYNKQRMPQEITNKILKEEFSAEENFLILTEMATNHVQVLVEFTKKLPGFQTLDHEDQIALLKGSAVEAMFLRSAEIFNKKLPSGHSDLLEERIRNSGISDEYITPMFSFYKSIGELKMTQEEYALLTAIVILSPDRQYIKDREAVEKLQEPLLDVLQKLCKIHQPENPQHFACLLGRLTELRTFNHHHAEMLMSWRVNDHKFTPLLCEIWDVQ
Heat shock factor protein 1 (Homo sapiens), sequence (Q00613 whole entry, looked up): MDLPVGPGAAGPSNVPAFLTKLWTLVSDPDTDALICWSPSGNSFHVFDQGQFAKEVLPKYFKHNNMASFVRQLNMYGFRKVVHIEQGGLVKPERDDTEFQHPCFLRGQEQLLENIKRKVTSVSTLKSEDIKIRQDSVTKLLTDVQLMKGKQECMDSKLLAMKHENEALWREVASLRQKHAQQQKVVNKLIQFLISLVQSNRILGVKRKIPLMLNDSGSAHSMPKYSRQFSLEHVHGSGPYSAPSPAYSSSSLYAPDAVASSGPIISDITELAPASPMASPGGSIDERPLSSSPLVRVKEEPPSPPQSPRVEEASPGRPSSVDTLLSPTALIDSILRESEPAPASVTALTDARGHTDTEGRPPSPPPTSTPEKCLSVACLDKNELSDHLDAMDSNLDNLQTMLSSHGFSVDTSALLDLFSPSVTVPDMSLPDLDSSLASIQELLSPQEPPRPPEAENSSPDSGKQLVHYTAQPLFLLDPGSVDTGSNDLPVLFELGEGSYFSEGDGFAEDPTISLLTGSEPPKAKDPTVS
Hepatocyte nuclear factor 6 (Homo sapiens), sequence (Q9UBC0 whole entry, looked up): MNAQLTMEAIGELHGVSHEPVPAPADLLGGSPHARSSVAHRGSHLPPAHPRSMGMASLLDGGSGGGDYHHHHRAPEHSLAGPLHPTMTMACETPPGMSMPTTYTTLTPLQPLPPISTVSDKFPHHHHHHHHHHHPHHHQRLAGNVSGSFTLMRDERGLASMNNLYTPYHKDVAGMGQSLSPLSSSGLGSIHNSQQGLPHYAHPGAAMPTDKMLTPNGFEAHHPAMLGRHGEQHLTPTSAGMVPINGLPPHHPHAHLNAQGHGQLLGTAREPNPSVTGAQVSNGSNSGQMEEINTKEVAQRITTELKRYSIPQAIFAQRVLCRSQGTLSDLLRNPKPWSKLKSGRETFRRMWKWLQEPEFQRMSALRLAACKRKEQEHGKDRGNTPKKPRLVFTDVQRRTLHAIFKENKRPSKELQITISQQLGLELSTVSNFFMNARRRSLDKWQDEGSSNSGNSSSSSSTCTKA
Hepatocyte nuclear factor 3-beta (Homo sapiens), sequence (Q9Y261 whole entry, looked up): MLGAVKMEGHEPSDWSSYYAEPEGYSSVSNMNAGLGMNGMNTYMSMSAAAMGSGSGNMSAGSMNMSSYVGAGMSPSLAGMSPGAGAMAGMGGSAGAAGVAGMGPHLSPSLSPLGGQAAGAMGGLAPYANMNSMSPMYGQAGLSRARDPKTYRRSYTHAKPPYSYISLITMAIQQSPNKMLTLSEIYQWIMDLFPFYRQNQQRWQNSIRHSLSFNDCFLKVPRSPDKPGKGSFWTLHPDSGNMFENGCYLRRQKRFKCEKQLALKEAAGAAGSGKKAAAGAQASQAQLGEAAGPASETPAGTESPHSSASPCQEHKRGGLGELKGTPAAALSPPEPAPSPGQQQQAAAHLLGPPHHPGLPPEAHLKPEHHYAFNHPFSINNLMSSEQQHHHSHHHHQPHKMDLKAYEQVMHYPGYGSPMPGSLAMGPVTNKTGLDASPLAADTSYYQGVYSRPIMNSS
Hypoxia-inducible factor 1-alpha (Homo sapiens), sequence (Q16665 whole entry, looked up): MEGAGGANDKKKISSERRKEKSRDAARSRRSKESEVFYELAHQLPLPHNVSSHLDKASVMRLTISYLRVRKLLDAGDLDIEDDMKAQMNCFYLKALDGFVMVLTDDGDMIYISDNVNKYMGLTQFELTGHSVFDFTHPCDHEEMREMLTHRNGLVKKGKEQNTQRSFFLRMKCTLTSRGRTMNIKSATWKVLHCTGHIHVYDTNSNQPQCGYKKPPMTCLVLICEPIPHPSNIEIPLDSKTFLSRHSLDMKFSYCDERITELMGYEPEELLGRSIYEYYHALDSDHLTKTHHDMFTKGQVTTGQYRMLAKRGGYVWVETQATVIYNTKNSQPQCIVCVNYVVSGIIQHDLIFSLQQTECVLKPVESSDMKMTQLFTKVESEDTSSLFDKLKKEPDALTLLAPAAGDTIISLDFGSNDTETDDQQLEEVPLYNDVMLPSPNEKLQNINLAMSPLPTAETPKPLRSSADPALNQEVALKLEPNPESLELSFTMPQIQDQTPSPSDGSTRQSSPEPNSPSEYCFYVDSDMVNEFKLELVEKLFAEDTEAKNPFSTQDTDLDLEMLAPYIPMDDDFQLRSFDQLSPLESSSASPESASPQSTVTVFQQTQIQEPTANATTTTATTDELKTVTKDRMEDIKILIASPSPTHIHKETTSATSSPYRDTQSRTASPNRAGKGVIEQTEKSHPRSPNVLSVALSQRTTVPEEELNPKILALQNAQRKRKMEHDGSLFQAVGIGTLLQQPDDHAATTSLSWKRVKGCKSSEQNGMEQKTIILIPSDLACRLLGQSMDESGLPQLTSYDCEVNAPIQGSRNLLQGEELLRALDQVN
Paired box protein Pax-6 (Homo sapiens), sequence (P26367 whole entry, looked up): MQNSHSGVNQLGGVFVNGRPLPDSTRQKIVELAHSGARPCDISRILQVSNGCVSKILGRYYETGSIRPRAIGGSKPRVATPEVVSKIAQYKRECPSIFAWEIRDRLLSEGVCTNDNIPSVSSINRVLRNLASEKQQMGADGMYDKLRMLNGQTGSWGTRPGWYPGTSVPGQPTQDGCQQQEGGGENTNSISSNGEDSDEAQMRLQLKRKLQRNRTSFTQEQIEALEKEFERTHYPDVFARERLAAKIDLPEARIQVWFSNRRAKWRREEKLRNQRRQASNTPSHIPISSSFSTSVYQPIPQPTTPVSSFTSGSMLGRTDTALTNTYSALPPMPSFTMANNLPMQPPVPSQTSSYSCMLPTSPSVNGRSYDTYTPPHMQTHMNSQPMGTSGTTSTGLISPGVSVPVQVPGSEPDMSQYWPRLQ

Cc1cc(N=Nc2ccccc2C)ccc1N
active: [3] 21.6 µM | [6] 15.7 µM | [14] 24.7 µM | [16] 27.9 µM | [17] 22.4 µM
not listed: [18] | [19] | [20]
inactive: all other assays above

c1ccc(NNc2ccccc2)cc1
not listed: [20]
inactive: all other assays above

CC(C)COC(=O)c1ccccc1C(=O)OCC(C)C
active: [1] 100 µM | [3] 73.4 µM | [11] 167 µM | [16] 109 µM
not listed: [17] | [19] | [20]
inactive: all other assays above

OCCCl
not listed: [17] | [18] | [20]
inactive: all other assays above

Brc1ccc(Oc2ccccc2)cc1
active: [11] 100 µM
not listed: [10] | [17] | [20]
inactive: all other assays above

[O-][Cl+]O
not listed: [10] | [17] | [19] | [20]
inactive: all other assays above

CN(C)[C@@H]1C(=O)C(C(N)=O)=C(O)[C@@]2(O)C(=O)C3=C(O)c4c(O)cccc4[C@@](C)(O)[C@H]3C[C@@H]12
not listed: [14] | [18]
inactive: all other assays above

CN(C)c1ccccc1
not listed: [19] | [20]
inactive: all other assays above
